Experimental data as given in PubChem BioAssay (NCATS).
Results filed as inconclusive are left out. Activity calls are given as the source filed them. Calls follow the shape of the dose curve; as a rule, active = well fitted inhibition curve with a large enough effect; inconclusive = small, poorly fitted or top-dose-only effect; inactive = flat fitted curve, though single readings scatter. Where a SMILES comes first, the peptide text is derived from it. [ ]: non-standard residue; d: D form. ξ: configuration not given here. ξPhe(βξ-Me) = CC(c1ccccc1)C(N)C(=O)O; GABA = NCCCC(=O)O

Key:
CRL-7250 = normal cell line; assay: Cytotoxic Profiling of Annotated Libraries Using Quantitative High-Throughput Screening (AID 1296008); details: Five cell lines viability, CellTiter-Glo ATP luminescence, 48-72 h; max response: active compounds read low; as to max response: % is scaled to controls: 0 for no effect and ±100 for the full control effect
Procedure, shortened: (§1)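 Compounds were pin-transferred onto cells and incubated 48 or 72 hr at 37 degree Celsius, 95% humidity. CellTiter-Glo was added, plates sat 10 min at room temperature, then ATP-coupled luminescence was imaged as the viability read-out.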

HEK293 = assay: as above; details: Five cell lines viability, CellTiter-Glo ATP luminescence, 48-72 h; max response: active compounds read low
Procedure, shortened: as §1

HaCat [1] = assay: as above; details: Five cell lines viability, CellTiter-Glo ATP luminescence, 48-72 h; max response: active compounds read low
Procedure, shortened: as §1

KB-3-1 = assay: as above; details: Five cell lines viability, CellTiter-Glo ATP luminescence, 48-72 h; max response: active compounds read low
Procedure, shortened: as §1

NIH3T3 = assay: as above; details: Five cell lines viability, CellTiter-Glo ATP luminescence, 48-72 h; max response: active compounds read low
Procedure, shortened: as §1

HACAT [2] = assay: qHTS assay to identify novel small-molecules to repurpose for Merkel cell carcinoma treatment (AID 1296009); details: MCC and control cell lines, CellTiter-Glo viability, 72 h; at 44.8 µM (top of the series) unless noted
Procedure, shortened: (§2)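 Luminescence from CellTiter-Glo, read 10 min after addition at room temperature, reported viability following a 72 hr, 37 degree celsius treatment with NPC or MIPE compounds in titration; values normalized to plate controls.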

HEK293T = assay: as above; details: MCC and control cell lines, CellTiter-Glo viability, 72 h; series mostly up to 44.8 µM
Procedure, shortened: as §2
Also: nearly all actives have a fitted effect of over 60% in size.

CC(C)NC[C@H](O)COc1ccc(CCOCC2CC2)cc1
inactive: max response (CRL-7250) -3.5% | outcome (HEK293) | outcome (HaCat [1]) | outcome (KB-3-1) | outcome (NIH3T3) | outcome (HACAT [2]) | Potency (HEK293T)

NCc1c[nH]c(=S)n1C1CCc2c(F)cc(F)cc2C1 (configuration not stated)
inactive: max response (CRL-7250) -1.6% | outcome (HEK293) | outcome (HaCat [1]) | max response (KB-3-1) -6.7% | outcome (NIH3T3) | outcome (HACAT [2]) | Potency (HEK293T)

C=CC1(C)C=C2C(=O)CC3C(C)(C)CCCC3(C(=O)O)C2(O)CC1 (configuration not stated)
inactive: outcome (CRL-7250) | outcome (HEK293) | outcome (HaCat [1]) | outcome (KB-3-1) | max response (NIH3T3) -3.47% | outcome (HACAT [2]) | Potency (HEK293T)

CC(C)CC1NC(=O)C(C(C)c2ccccc2)NC(=O)C(C(C)C)NC(=O)C(C)NC(=O)CCCNC(=O)C(Cc2c[nH]c3ccccc23)NC(=O)C(C)NC1=O (stereo not drawn) (cyclo([GABA]AV[ξPhe(βξ-Me)]LAW); configuration not given here)
inactive: max response (CRL-7250) -5.31% | outcome (HEK293) | outcome (HaCat [1]) | outcome (KB-3-1) | max response (NIH3T3) 3.96% | outcome (HACAT [2]) inactive [at 17.4 µM] | Potency (HEK293T)

CC(=O)[C@@H]1CC[C@]2(C(=O)O)CC[C@]3(C)C(CCC4[C@@]5(C)CC[C@H](O)C(C)(C)C5CC[C@]43C)C12 (some centres not stated)
inactive: outcome (CRL-7250) | outcome (HEK293) | outcome (HaCat [1]) | outcome (KB-3-1) | outcome (NIH3T3) | outcome (HACAT [2]) inactive [at 17.4 µM] | Potency (HEK293T)

CC(CCC1C(C(=O)O)=CC(=O)CC1(C)C)O[C@@H]1O[C@H](CO)[C@@H](O)[C@H](O)[C@H]1O (some centres not stated)
inactive: max response (CRL-7250) 1.37% | outcome (HEK293) | outcome (HaCat [1]) | outcome (KB-3-1) | outcome (NIH3T3) | outcome (HACAT [2]) | Potency (HEK293T)

O=C(O)Cc1nn(Cc2nc3cc(C(F)(F)F)ccc3s2)c(=O)c2nccnc12
inactive: outcome (CRL-7250) | outcome (HEK293) | outcome (HaCat [1]) | max response (KB-3-1) 9.35% | max response (NIH3T3) 3.31% | outcome (HACAT [2]) | Potency (HEK293T)

C=C(C(=O)O)[C@@H]1CC=C2CCC[C@H](C)[C@@]2(C)C1
inactive: max response (CRL-7250) -11.2% | outcome (HEK293) | outcome (HaCat [1]) | max response (KB-3-1) 4.53% | outcome (NIH3T3) | outcome (HACAT [2]) | Potency (HEK293T)

CCOC(=O)c1c(C)nn(-c2cccc([N+](=O)[O-])c2)c1C
inactive: max response (CRL-7250) -7.75% | outcome (HEK293) | outcome (HaCat [1]) | max response (KB-3-1) 0.772% | max response (NIH3T3) 3.21% | outcome (HACAT [2]) | Potency (HEK293T)

CC(=O)O[C@@H]1C[C@@]23C[C@@]24CC[C@H](OC2OC[C@@H](O)[C@H](O)[C@H]2O)C(C)(C)[C@@H]4CC[C@H]3[C@]2(C)CC3OC4(C[C@@H](C)C3[C@@]12C)OCC1(C)OC14 (some centres not stated)
inactive: max response (CRL-7250) -1.36% | outcome (HEK293) | outcome (HaCat [1]) | max response (KB-3-1) -4.87% | max response (NIH3T3) 3.69% | outcome (HACAT [2]) inactive [at 17.4 µM] | Potency (HEK293T)

C/C=C(\C)C(=O)O[C@H]1[C@H](O)[C@]2(COC(C)=O)[C@H](O)C[C@]3(C)C(=CCC4[C@@]5(C)CC[C@H](O[C@@H]6O[C@H](C(=O)O)[C@@H](O[C@@H]7O[C@H](CO)[C@@H](O)[C@H](O)[C@H]7O)[C@H](O)[C@H]6O[C@@H]6O[C@H](CO)[C@@H](O)[C@H](O)[C@H]6O)[C@](C)(CO)C5CC[C@]43C)[C@@H]2CC1(C)C (some centres not stated)
inactive: max response (CRL-7250) -9.07% | outcome (HEK293) | outcome (HaCat [1]) | outcome (KB-3-1) | max response (NIH3T3) 2.26% | outcome (HACAT [2]) inactive [at 9.27 µM] | outcome (HEK293T) inactive [at 9.27 µM]

COC1C=C([C@@H]2CC=C3[C@@]4(C)C(CC[C@]32C)[C@@]2(C)C=CC(=O)C(C)(C)C2C[C@H]4OC(C)=O)C(=O)O1 (some centres not stated)
inactive: outcome (CRL-7250) | outcome (HEK293) | outcome (HaCat [1]) | max response (KB-3-1) -0.943% | outcome (NIH3T3) | outcome (HACAT [2]) inactive [at 17.4 µM] | Potency (HEK293T)

CNC(=O)COC(=O)NCCC1CCN(c2cccc(C)n2)CC1
inactive: max response (CRL-7250) -5.78% | outcome (HEK293) | outcome (HaCat [1]) | max response (KB-3-1) 9.28% | max response (NIH3T3) -5.35% | outcome (HACAT [2]) | Potency (HEK293T)

COc1ccc(/C=C/C(=O)O[C@@H]2[C@@H](OC(C)=O)[C@@H](OC(C)=O)[C@H](O[C@H]3[C@@H]4C=CO[C@@H](O[C@@H]5O[C@H](CO)[C@@H](O)[C@H](O)[C@H]5O)[C@@H]4[C@@]4(CO)O[C@@H]34)O[C@H]2C)cc1O
inactive: max response (CRL-7250) 3.11% | outcome (HEK293) | outcome (HaCat [1]) | max response (KB-3-1) 9.42% | max response (NIH3T3) 3.23% | outcome (HACAT [2]) inactive [at 17.4 µM] | Potency (HEK293T)

COC(=O)c1ccc(O[C@@H]2O[C@H](CO)[C@@H](O)[C@H](O)[C@H]2O)c(OC)c1
inactive: max response (CRL-7250) -0.304% | outcome (HEK293) | outcome (HaCat [1]) | max response (KB-3-1) 4.82% | outcome (NIH3T3) | outcome (HACAT [2]) | Potency (HEK293T)

COc1cc(/C=C/CO)ccc1O[C@@H]1O[C@H](CO)[C@@H](O)[C@H](O)[C@H]1O
inactive: max response (CRL-7250) -3.79% | outcome (HEK293) | outcome (HaCat [1]) | max response (KB-3-1) 9.42% | outcome (NIH3T3) | outcome (HACAT [2]) | Potency (HEK293T)
